# Results as given in PubChem BioAssay.
# Values joined by “and” are separate entries in the source; they are usually repeats but may differ in a detail not shown here. Equal values may be shown once. Records with an inconclusive call do not appear. Active and inactive are the calls of the source.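 The calls were made as follows, unless noted: active = normalized viability below 100% at a tested concentration; inactive = the rest.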
# Experiments:
# [1] = viability loss in pontine glioma line – cell-based, SU-DIPG-XXV, MIPE5.0, CellTiter-Glo, qHTS, dose response (AID 1347065; cut-off not given, nearly all actives have AC50 up to about 26 µM;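 also: cells exposed to compound for 48 hours before ATP readout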); conditions: CellTiter-Glo ATP luminescence
# [2] = SU-DIPG-VI glioma cell viability, MIPE4.0 library, CellTiter-Glo luminescence, qHTS (AID 1347066; cut-off not given, nearly all actives have AC50 up to about 30 µM;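 also: cells exposed to compound for 48 hours before readout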); conditions: CellTiter-Glo ATP luminescence
# [3] = JHH-DIPG-1 glioma cell viability, MIPE5.0 library, CellTiter-Glo luminescence, qHTS (AID 1347067; cut-off not given, nearly all actives have AC50 up to about 26 µM;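 also: cells exposed to compound for 48 hours before readout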); conditions: JHH-DIPG-1 glioma viability, CellTiter-Glo ATP luminescence
# [4] = SU-DIPG-XXV glioma cell viability, MIPE5.0 library, qHTS (AID 1347068; cut-off not given, nearly all actives have IC50 up to about 30 µM;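 as to IC50: cells exposed to compound for 48 hours before viability readout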)
# [5] = sensitizers of A549 cells to miR-34 induction, primary screen, imaging, A549 dox-inducible miR-34, nuclei and caspase counts (AID 1347080;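 active = compounds whose cell count with miR-34 switched on is under 0.7 times the count with it off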); conditions: A549 miR-34 inducible, Hoechst nuclei count, 48 h
# [6] = phospholipid biosynthesis inhibitors in animal cells, primary screen, cell-based, LOPAC library, screen 4 (AID 1347384; call rule not given here); conditions: phospholipid biosynthesis inhibition screen, at 10 µM
# [7] = survival rescue of mitochondrial mutant cells in low glucose, primary screen, MELAS cybrids, Rieske KO mouse fibroblasts, CellTiter-Glo (AID 1508586;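 active = mean z-score across replicates of 1.96 or higher in either the MELAS or the Rieske mutant cell line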;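 also: z relative to plate mean and SD of compound and empty wells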)
# [8] = viability rescue of complex I mutant cybrids, primary screen, cell-based, galactose medium, ATP luminescence (AID 1645843;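 active = z-score of at least 1.8 in each of two replicates, scored against plate mean and spread of sample wells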;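 also: positive z means more ATP and so rescue of galactose-driven cybrid death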); conditions: complex I mutant cybrid cells, 72 h, stronger effect = higher value
# [9] = molecular target: NAD(+) hydrolase SARM1 (Homo sapiens) (UniProt Q6SZW1); assay: SARM1 TIR NADase inhibitors, cell lysate, NAD-Glo luminescence (AID 1508614;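 active = compound whose remaining NAD level is above about 45 nM, limit read from the data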;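 also: higher remaining NAD means stronger inhibition of SARM1 NADase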); conditions: SAM-TIR HEK293T lysate NADase, at 1 µM, stronger effect = higher value
# [10] = molecular target: Mitogen-activated protein kinase 7 (Homo sapiens) (UniProt Q13164); assay: ERK5 transactivation activators in reporter cells, primary screen, cell-based, HTS (AID 1508626;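 active = luciferase signal above three times the same-plate solvent-only control wells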;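 also: luciferase driven by Gal4-ERK5 fusion binding five Gal4 sites before minimal TATA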); conditions: HeLa Gal4-ERK5 transactivation, 18 h, at 5 µM, stronger effect = higher value
# [11] = modifiers of HSF1 nuclear foci, imaging, Selleck Cancer Library (AID 1347162; in the data active = plate-normalised HSF1 focus index below about 0.46); conditions: human cells, at 10 µM; SSMD: measured here: HSF1 foci SSMD mean; cell count: measured here: cell number; plate-normalised HSF1 focus index: stronger effect = lower value
# [12] = ovarian cancer cell viability with rucaparib, profiling panel, oncology-focused library, rucaparib conditional (AID 1508598); conditions: patient-derived ovarian cancer cells, CellTiter-Glo viability, 144 h, stronger effect = lower value
# [13] = stronger effect = lower value, cell number ratio, induced over uninduced
# [14] = measured here: relative caspase fold change +Dox/-Dox
# [15] = measured here: total cells with miR-34 induction, stronger effect = lower value
# [16] = measured here: total cells without miR-34 induction
# [17] = MELAS cybrid survival, CellTiter-Glo 48 h, stronger effect = higher value
# [18] = Rieske KO mouse fibroblast survival, CellTiter-Glo 72 h
# Chain of Mitogen-activated protein kinase 7 (Homo sapiens) (Q13164 whole entry, looked up, the tested form may be a part): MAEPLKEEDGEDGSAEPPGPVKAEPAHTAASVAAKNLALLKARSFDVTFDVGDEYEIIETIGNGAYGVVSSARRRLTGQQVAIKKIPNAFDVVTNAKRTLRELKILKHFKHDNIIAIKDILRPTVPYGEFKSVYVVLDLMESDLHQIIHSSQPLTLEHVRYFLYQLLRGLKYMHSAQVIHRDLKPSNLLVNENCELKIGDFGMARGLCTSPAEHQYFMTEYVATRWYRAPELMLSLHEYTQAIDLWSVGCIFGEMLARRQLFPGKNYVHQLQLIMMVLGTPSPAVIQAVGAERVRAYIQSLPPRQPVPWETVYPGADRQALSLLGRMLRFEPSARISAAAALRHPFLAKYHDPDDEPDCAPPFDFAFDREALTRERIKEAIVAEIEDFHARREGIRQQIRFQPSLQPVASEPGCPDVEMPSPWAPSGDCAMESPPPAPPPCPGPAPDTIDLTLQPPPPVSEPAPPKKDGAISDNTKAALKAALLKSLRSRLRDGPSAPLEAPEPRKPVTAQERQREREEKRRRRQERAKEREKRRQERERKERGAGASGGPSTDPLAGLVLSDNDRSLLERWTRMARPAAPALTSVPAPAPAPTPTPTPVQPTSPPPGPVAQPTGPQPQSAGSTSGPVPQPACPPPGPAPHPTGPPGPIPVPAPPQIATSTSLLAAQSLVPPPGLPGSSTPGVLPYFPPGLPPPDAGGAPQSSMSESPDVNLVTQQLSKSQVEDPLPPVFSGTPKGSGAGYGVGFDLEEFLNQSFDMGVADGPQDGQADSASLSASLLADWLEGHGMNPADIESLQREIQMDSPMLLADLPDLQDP
# Chain of NAD(+) hydrolase SARM1 (Homo sapiens) (Q6SZW1 whole entry, looked up, the tested form may be a part): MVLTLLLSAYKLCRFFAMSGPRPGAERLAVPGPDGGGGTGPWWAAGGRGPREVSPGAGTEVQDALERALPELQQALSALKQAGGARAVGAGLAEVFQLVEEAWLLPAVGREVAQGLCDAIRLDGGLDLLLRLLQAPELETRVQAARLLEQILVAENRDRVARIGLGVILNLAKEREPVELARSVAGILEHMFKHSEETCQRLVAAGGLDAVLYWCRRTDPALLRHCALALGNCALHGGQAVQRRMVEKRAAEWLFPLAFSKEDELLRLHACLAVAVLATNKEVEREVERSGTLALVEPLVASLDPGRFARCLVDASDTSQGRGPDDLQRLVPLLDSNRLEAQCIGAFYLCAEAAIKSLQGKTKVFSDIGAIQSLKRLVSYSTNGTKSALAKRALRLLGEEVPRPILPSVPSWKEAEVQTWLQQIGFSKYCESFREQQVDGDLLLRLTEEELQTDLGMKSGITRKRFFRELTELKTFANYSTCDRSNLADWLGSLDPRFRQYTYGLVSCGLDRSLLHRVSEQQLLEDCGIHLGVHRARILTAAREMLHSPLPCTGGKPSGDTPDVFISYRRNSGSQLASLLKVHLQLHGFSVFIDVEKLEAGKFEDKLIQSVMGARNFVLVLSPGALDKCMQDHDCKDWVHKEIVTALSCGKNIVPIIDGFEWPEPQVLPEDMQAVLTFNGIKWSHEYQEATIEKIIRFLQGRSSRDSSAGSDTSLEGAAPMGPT
smiles,measurement,setting,value
CCCN[C@H]1CCc2nc(N)sc2C1,outcome,[1],inactive
same,outcome,[2],inactive
same,outcome,[3],inactive
same,outcome,[4],inactive
same,fold change,[5]; [13],0.926 (inactive) and 0.917 (inactive)
same,fold change,[5]; [14],0.996 and 1.3
same,cell count,[5]; [15],7940 and 9730
same,cell count,[5]; [16],8570 and 10600
same,outcome,[6],inactive
same,z-score,[7]; [17],0.752 (inactive) and 0.407 (inactive)
same,z-score,[7]; [18],0.13 and -0.361
same,z-score,[8],0.97 (inactive)
CC(C)c1ccc2oc3nc(N)c(C(=O)O)cc3c(=O)c2c1,outcome,[1],inactive
same,outcome,[2],inactive
same,outcome,[3],inactive
same,outcome,[4],inactive
same,fold change,[5]; [13],0.955 (inactive)
same,fold change,[5]; [14],1.68
same,cell count,[5]; [15],9060
same,cell count,[5]; [16],9490
same,z-score,[7]; [17],0.841 (inactive)
same,z-score,[7]; [18],-1.05
same,remaining NAD,[9],10 nM (inactive)
same,z-score,[8],0.635 (inactive)
CCCc1cc(C(N)=S)ccn1,outcome,[1],inactive
same,outcome,[2],inactive
same,outcome,[3],inactive
same,outcome,[4],inactive
same,fold change,[5]; [13],0.877 (inactive) and 0.879 (inactive)
same,fold change,[5]; [14],0.726 and 1.06
same,cell count,[5]; [15],7890 and 9370
same,cell count,[5]; [16],8990 and 10700
same,z-score,[7]; [17],-0.334 (inactive) and 1.02 (inactive) and 0.566 (inactive)
same,z-score,[7]; [18],-0.0512 and 0.419 and 0.177
same,remaining NAD,[9],10 nM (inactive)
same,luciferase signal,[10],96 AU (inactive)
same,z-score,[8],0.335 (inactive)
COc1cc2c(Nc3ccc(Br)cc3F)ncnc2cc1OCC1CCN(C)CC1,AC50,[1],14.8 µM (active)
same,AC50,[2],20.9 µM (active)
same,AC50,[3],20.9 µM (active)
same,IC50,[4],26.3 µM (active)
same,fold change,[5]; [13],0.896 (inactive)
same,fold change,[5]; [14],1.03
same,cell count,[5]; [15],1750
same,cell count,[5]; [16],1950
same,SSMD,[11],-3.85
same,cell count,[11],4710
same,plate-normalised HSF1 focus index,[11],0.799 (inactive)
same,z-score,[7]; [17],-0.0745 (inactive)
same,z-score,[7]; [18],-0.742
same,viability,"[12]; at 0.000305 µM, OCI-C5x cells, with rucaparib 10 µM, 100% = cells with rucaparib alone",108% (inactive)
same,viability,"[12]; at 0.000305 µM, OCI-C5x cells, without rucaparib",109% (inactive)
same,viability,"[12]; at 0.000305 µM, OCI-P5x cells, with rucaparib 20 µM, 100% = cells with rucaparib alone",82.1% (active)
same,viability,"[12]; at 0.000305 µM, OCI-P5x cells, without rucaparib",95.9% (active)
same,viability,"[12]; at 0.00122 µM, OCI-C5x cells, with rucaparib 10 µM, 100% = cells with rucaparib alone",103% (inactive)
same,viability,"[12]; at 0.00122 µM, OCI-C5x cells, without rucaparib",106% (inactive)
same,viability,"[12]; at 0.00122 µM, OCI-P5x cells, with rucaparib 20 µM, 100% = cells with rucaparib alone",92.5% (active)
same,viability,"[12]; at 0.00122 µM, OCI-P5x cells, without rucaparib",100% (inactive)
same,viability,"[12]; at 0.00488 µM, OCI-C5x cells, with rucaparib 10 µM, 100% = cells with rucaparib alone",122% (inactive)
same,viability,"[12]; at 0.00488 µM, OCI-C5x cells, without rucaparib",111% (inactive)
same,viability,"[12]; at 0.00488 µM, OCI-P5x cells, with rucaparib 20 µM, 100% = cells with rucaparib alone",87.8% (active)
same,viability,"[12]; at 0.00488 µM, OCI-P5x cells, without rucaparib",104% (inactive)
same,viability,"[12]; at 0.0195 µM, OCI-C5x cells, with rucaparib 10 µM, 100% = cells with rucaparib alone",110% (inactive)
same,viability,"[12]; at 0.0195 µM, OCI-C5x cells, without rucaparib",118% (inactive)
same,viability,"[12]; at 0.0195 µM, OCI-P5x cells, with rucaparib 20 µM, 100% = cells with rucaparib alone",90.3% (active)
same,viability,"[12]; at 0.0195 µM, OCI-P5x cells, without rucaparib",112% (inactive)
same,viability,"[12]; at 0.0781 µM, OCI-C5x cells, with rucaparib 10 µM, 100% = cells with rucaparib alone",111% (inactive)
same,viability,"[12]; at 0.0781 µM, OCI-C5x cells, without rucaparib",118% (inactive)
same,viability,"[12]; at 0.0781 µM, OCI-P5x cells, with rucaparib 20 µM, 100% = cells with rucaparib alone",88% (active)
same,viability,"[12]; at 0.0781 µM, OCI-P5x cells, without rucaparib",101% (inactive)
same,viability,"[12]; at 0.313 µM, OCI-C5x cells, with rucaparib 10 µM, 100% = cells with rucaparib alone",112% (inactive)
same,viability,"[12]; at 0.313 µM, OCI-C5x cells, without rucaparib",113% (inactive)
same,viability,"[12]; at 0.313 µM, OCI-P5x cells, with rucaparib 20 µM, 100% = cells with rucaparib alone",83.3% (active)
same,viability,"[12]; at 0.313 µM, OCI-P5x cells, without rucaparib",103% (inactive)
same,viability,"[12]; at 1.25 µM, OCI-C5x cells, with rucaparib 10 µM, 100% = cells with rucaparib alone",111% (inactive)
same,viability,"[12]; at 1.25 µM, OCI-C5x cells, without rucaparib",116% (inactive)
same,viability,"[12]; at 1.25 µM, OCI-P5x cells, with rucaparib 20 µM, 100% = cells with rucaparib alone",78.7% (active)
same,viability,"[12]; at 1.25 µM, OCI-P5x cells, without rucaparib",102% (inactive)
same,viability,"[12]; at 5 µM, OCI-C5x cells, with rucaparib 10 µM, 100% = cells with rucaparib alone",55.4% (active)
same,viability,"[12]; at 5 µM, OCI-C5x cells, without rucaparib",51.8% (active)
same,viability,"[12]; at 5 µM, OCI-P5x cells, with rucaparib 20 µM, 100% = cells with rucaparib alone",43.9% (active)
same,viability,"[12]; at 5 µM, OCI-P5x cells, without rucaparib",78.9% (active)
COc1ccnc(CS(=O)c2nc3ccc(OC(F)F)cc3[nH]2)c1OC (stereo not drawn),outcome,[1],inactive
same,outcome,[2],inactive
same,outcome,[3],inactive
same,outcome,[4],inactive
same,fold change,[5]; [13],0.948 (inactive) and 0.839 (inactive)
same,fold change,[5]; [14],4.32 and 0.927
same,cell count,[5]; [15],12000 and 8980
same,cell count,[5]; [16],12600 and 10700
same,z-score,[7]; [17],0.74 (inactive)
same,z-score,[7]; [18],-0.32
same,remaining NAD,[9],10 nM (inactive)
same,luciferase signal,[10],56 AU (inactive)
same,z-score,[8],1.18 (inactive)
Cn1cnc2c1c(=O)[nH]c(=O)n2C,outcome,[1],inactive
same,AC50,[2],20.9 µM (active)
same,outcome,[3],inactive
same,outcome,[4],inactive
same,fold change,[5]; [13],0.912 (inactive) and 0.854 (inactive) and 0.906 (inactive)
same,fold change,[5]; [14],0.922 and 1.4 and 3.48
same,cell count,[5]; [15],9550 and 8390 and 11600
same,cell count,[5]; [16],10500 and 9820 and 12900
same,outcome,[6],inactive
same,z-score,[7]; [17],-0.269 (inactive)
same,z-score,[7]; [18],-0.702
same,remaining NAD,[9],10 nM (inactive)
same,luciferase signal,[10],60 AU (inactive)
same,z-score,[8],0.475 (inactive)
Cn1c(=O)c2c(ncn2CC(O)CO)n(C)c1=O (stereo not drawn),outcome,[1],inactive
same,outcome,[2],inactive
same,outcome,[3],inactive
same,outcome,[4],inactive
same,fold change,[5]; [13],0.891 (inactive) and 0.954 (inactive) and 0.903 (inactive)
same,fold change,[5]; [14],1.59 and 0.805 and 1.72
same,cell count,[5]; [15],9080 and 7480 and 11300
same,cell count,[5]; [16],10200 and 7830 and 12600
same,z-score,[7]; [17],-0.421 (inactive) and 0.782 (inactive)
same,z-score,[7]; [18],0.428 and -0.0518
same,remaining NAD,[9],10 nM (inactive)
same,luciferase signal,[10],20 AU (inactive)
NCC1CCC(C(=O)O)CC1 (stereo not drawn),outcome,[1],inactive
same,outcome,[2],inactive
same,outcome,[3],inactive
same,outcome,[4],inactive
same,fold change,[5]; [13],0.928 (inactive) and 0.834 (inactive)
same,fold change,[5]; [14],1.25 and 2.45
same,cell count,[5]; [15],8960 and 11200
same,cell count,[5]; [16],9660 and 13500
same,z-score,[7]; [17],-0.244 (inactive)
same,z-score,[7]; [18],-0.313
same,remaining NAD,[9],10 nM (inactive)
same,luciferase signal,[10],44 AU (inactive)
CCOc1cc(CC(=O)N[C@@H](CC(C)C)c2ccccc2N2CCCCC2)ccc1C(=O)O,outcome,[1],inactive
same,outcome,[2],inactive
same,outcome,[3],inactive
same,outcome,[4],inactive
same,fold change,[5]; [13],0.924 (inactive) and 0.888 (inactive) and 0.976 (inactive)
same,fold change,[5]; [14],0.881 and 1.49 and 4.38
same,cell count,[5]; [15],8510 and 8490 and 12000
same,cell count,[5]; [16],9210 and 9560 and 12300
same,z-score,[7]; [17],-0.407 (inactive)
same,z-score,[7]; [18],0.416
same,remaining NAD,[9],10 nM (inactive)
same,z-score,[8],3.92 (active)
CC1=C(C)C(=O)C(C(CCCCCC(=O)O)c2ccccc2)=C(C)C1=O (stereo not drawn),outcome,[1],inactive
same,outcome,[2],inactive
same,outcome,[3],inactive
same,outcome,[4],inactive
same,fold change,[5]; [13],0.907 (inactive)
same,fold change,[5]; [14],0.844
same,cell count,[5]; [15],9450
same,cell count,[5]; [16],10400
same,remaining NAD,[9],10 nM (inactive)
CCCc1nc(C)c2c(=O)[nH]c(-c3cc(S(=O)(=O)N4CCN(CC)CC4)ccc3OCC)nn12,outcome,[1],inactive
same,AC50,[2],8.33 µM (active)
same,outcome,[3],inactive
same,outcome,[4],inactive
same,z-score,[7]; [17],-0.282 (inactive) and 1.61 (inactive) and 1.47 (inactive)
same,z-score,[7]; [18],-1.38 and 1.33 and 1.06
same,remaining NAD,[9],18 nM (inactive)
same,luciferase signal,[10],60 AU (inactive)
same,z-score,[8],0.68 (inactive) and 0.485 (inactive)
